Shown is part of a subset that was picked to be rich in hits.
S-ASM inh – blocks human secretory acid sphingomyelinase; Potency, µM (top dose mostly 57.5 µM), most hits filed as inhibitors; P17405; 340,000 compounds, 0.006% hits; AID 504937; placental ASM, HMU-PC fluorogenic substrate, 60 min
Target sequence (P17405 47-631 limits assumed): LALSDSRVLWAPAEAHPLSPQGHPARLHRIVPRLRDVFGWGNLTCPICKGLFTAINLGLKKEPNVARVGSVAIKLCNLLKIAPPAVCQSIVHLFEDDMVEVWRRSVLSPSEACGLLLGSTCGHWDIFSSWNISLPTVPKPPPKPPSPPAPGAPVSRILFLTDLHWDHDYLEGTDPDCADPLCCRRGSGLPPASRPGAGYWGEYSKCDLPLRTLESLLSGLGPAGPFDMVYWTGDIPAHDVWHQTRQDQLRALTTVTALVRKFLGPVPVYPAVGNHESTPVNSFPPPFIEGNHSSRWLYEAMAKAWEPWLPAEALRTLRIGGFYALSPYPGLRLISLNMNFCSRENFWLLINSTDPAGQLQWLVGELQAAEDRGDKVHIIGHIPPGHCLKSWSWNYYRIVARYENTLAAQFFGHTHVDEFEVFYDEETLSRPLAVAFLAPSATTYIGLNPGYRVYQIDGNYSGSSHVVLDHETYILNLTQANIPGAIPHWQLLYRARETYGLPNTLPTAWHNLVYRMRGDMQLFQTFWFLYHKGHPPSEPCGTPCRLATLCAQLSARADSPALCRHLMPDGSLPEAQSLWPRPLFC
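HMU-PC0 cleavage (9 uM final) by human placental ASM, 60 min at 37 °C following 10 min compound exposure at RT; stopped at pH 10, fluorescence Ex 386/Em 447 nm.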
ClpP mod – qHTS Assay for Activators of ClpP; ATP-dependent Clp protease proteolytic subunit (Bacillus subtilis (strain 168)), P80244; 340,000 compounds, 1.9% hits; AID 651965, 2013; Potency, µM (series often up to 57.5 µM); purified B. subtilis ClpP, FRET peptide cleavage, 20 min; active = well fitted falling curve with a large enough effect; inconclusive = small, poorly fitted or top-dose-only effect; inactive = no such curve, though single readings can be large or run the other way; note: the source files actives as falling curves though it sought activators and does not explain the sign; nearly all actives have a fitted effect of over 65% in size
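FRET quenching reversal measured ClpP activation: 10 microg/mL B. subtilis ClpP at pH 8 with the FRET-FV decapeptide, read at 430 nm after 320 nm excitation. The 20-min minus 0-min signal was scaled between DMSO/no-enzyme wells and ADEP (5.8 microM final).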
Mito fusion act – mitochondrial division inhibition or fusion activation; Potency, µM (highest dose often 46.1 µM), hits mostly activators; 320,000 compounds, 0.23% hits; S. cerevisiae fusion-defective mutant growth rescue, CellTiterGlo 48 h; note: nearly all actives have a fitted effect of over 45% in size
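S. cerevisiae fusion-defective temperature-sensitive mutants (e.g. fzo1-1, mgm1-5) grown 48 h at 37C in YPEG (ethanol/glycerol non-fermentable) medium with 23 nl compound per well; growth rescue read as CellTiterGlo luminescence.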
RGS4 inh – blocks human RGS4-accelerated GTP hydrolysis; P49798; Transcreener GDP fluorescence polarization, RGS4-accelerated GTP hydrolysis; Potency, µM (series often up to 114 µM), most hits filed as inhibitors; 390,000 compounds, 0.039% hits; AID 504845; note: nearly all actives have a fitted effect of over 75% in size
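MLSMR compounds (23 nl, pin-transferred) preincubated 10 min at room temperature with a 500nM (2x) first reagent, then RGS4 at 900nM (2x) plus Transcreener GDP mix added; fluorescence polarization (620/688 nm) read before and after 90 min at 30 °C.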
mIDH1 inhibitor – human IDH1 R132H inhibition; O75874; 390,000 compounds, 0.093% hits; AID 602179; Potency, µM (titrated, usually from 76.6 µM), usual class: inhibitors; IDH1-R132H enzyme, NADPH consumption, diaphorase/resazurin fluorescence; note: nearly all actives have a fitted effect of over 65% in size
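IDH1-R132H (0.5 ug/mL) preincubated 30 min with compound, then NADPH (0.016 mM) and alpha-KG (2 mM) added; 80 min at RT, pH 7.5. Remaining NADPH coupled via diaphorase/resazurin to fluorescence (540/590 nm); concentration-response curves normalized to no-enzyme control.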
LDHA inh – LDHA (human) enzyme inhibition | purified LDHA, NADH/diaphorase-resazurin fluorescence; stronger effect = lower value | activity change, % (values are at about 110 or 230 µM) | 480,000 compounds, 0.15% hits | AID 1347041; in the data active = activity change below about -30%; inconclusive = mostly about -25% to -30%
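Enzyme activity of human lactate dehydrogenase 5 (2 nM; 0.06 mM NADH, 0.2 mM pyruvate, 5 min, RT) is measured via a resazurin/diaphorase fluorescence readout of residual NADH.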
IDH1 autofl – autofluorescence interference, mutant IDH1 hit counter-screen | shares compounds with mIDH1 inhibitor | Resorufin detection reagent fluorescence interference, cell-free | inhibition of signal, % at 51.2 µM | 750 tested, under 10 active
IDH1 WT – inhibits human wild-type IDH1, mutant selectivity check; shares compounds with mIDH1 inhibitor; WT IDH1 enzyme, NADPH diaphorase/resazurin fluorescence; Potency, µM (titrated, usually from 115 µM), usual class: inhibitors; 750 compounds, 9% hits; AID 623995; note: nearly all actives have a fitted effect of over 55% in size
IDH1 R132H conf – confirmation of human mutant IDH1 inhibitors. shares compounds with mIDH1 inhibitor. IDH1 R132H enzyme, NADPH diaphorase/resazurin fluorescence. Potency, µM (series often up to 76.6 µM), hits mostly inhibitors. 750 compounds, 83% hits. AID 624002; note: nearly all actives have a fitted effect of over 50% in size
Of the large screens only hits and unclear results are named; the others gave an inactive call (follow-up assays come after a bar, where shown). Unless noted, calls come from the whole dose curve; as a rule, active = well fitted curve in the direction sought with a large enough effect; inconclusive = small, poorly fitted or top-dose-only effect, or another doubt; inactive = no such curve, though single readings can be large; an effect the other way counts as inactive or inconclusive.

O=C1CSC(c2ccccc2OC2CCCC2)c2cn[nH]c2N1 (stereo unspecified)	none (no result: S-ASM inh, ClpP mod, Mito fusion act, RGS4 inh, mIDH1 inhibitor)
CCOc1ccc(C2CC(c3c(O)n(C)c(=O)n(C)c3=O)=NN2)cc1 (stereo unspecified)	none (no result: ClpP mod)
Cn1c(=O)c2c(-c3ccccc3)n3c(c2n(C)c1=O)C(c1cc(Cl)ccc1O)Nc1ccccc1-3 (stereo unspecified)	mIDH1 inhibitor 40µM (no result: S-ASM inh, Mito fusion act) | IDH1 autofl inactive | IDH1 WT inactive | IDH1 R132H conf 14µM
Cc1cc(C)c2[nH]c(C)c(CCN)c2c1	none (no result: S-ASM inh, ClpP mod, Mito fusion act, RGS4 inh, mIDH1 inhibitor)
O=C(NC1CCSC1=O)c1cccs1 (stereo unspecified)	none (no result: S-ASM inh, ClpP mod, Mito fusion act, RGS4 inh, mIDH1 inhibitor)
O=C(O)CSCC(=O)N(Cc1ccccc1)c1nc(-c2ccccc2)c(-c2ccccc2)s1	mIDH1 inhibitor inconclusive | IDH1 autofl inactive | IDH1 WT inactive | IDH1 R132H conf 40µM
CC1CC(=O)C2CCCCC2N1 (stereo unspecified)	none (no result: S-ASM inh, ClpP mod, Mito fusion act, RGS4 inh, mIDH1 inhibitor)
O=C1NC(=O)C(=Cc2ccc(-c3ccc(S(=O)(=O)N4CCOCC4)cc3)o2)C(=O)N1	RGS4 inh inconclusive, mIDH1 inhibitor inconclusive
O=C1NC(=O)C(=Cc2ccc(-c3ccc(Cl)cc3)o2)C(=O)N1	RGS4 inh inconclusive, mIDH1 inhibitor inconclusive | IDH1 autofl inactive | IDH1 WT inactive | IDH1 R132H conf 40µM
CCCCOc1ccc(CC2C(=O)N(C)C(=O)N(C)C2=O)cc1	Mito fusion act inconclusive, mIDH1 inhibitor inconclusive | IDH1 autofl inactive | IDH1 WT inactive | IDH1 R132H conf 45µM
O=C(CSC1c2ccccc2Oc2ccccc21)Nc1ccc(C(=O)O)cc1	none (no result: S-ASM inh, ClpP mod, Mito fusion act, RGS4 inh, mIDH1 inhibitor)
CC1=Nc2ccccc2/C1=C/c1c(O)[nH]c(=O)[nH]c1=O	none
COc1ccc(-c2c3c(=O)n(C)c(=O)n(C)c3c3n2-c2ccccc2NC3c2ccccc2OC)cc1 (stereo unspecified)	ClpP mod inconclusive, mIDH1 inhibitor 45µM (no result: S-ASM inh, Mito fusion act) | IDH1 autofl inactive | IDH1 WT inactive | IDH1 R132H conf 6.3µM
Cc1ccc(-n2nc(C)c3c2NC(=O)CSC3c2ccsc2)cc1Cl (stereo unspecified)	none (no result: S-ASM inh, ClpP mod, Mito fusion act, RGS4 inh, mIDH1 inhibitor)
Cc1nc2cc(C(F)(F)F)ccc2n1C1CCN(Cc2nnnn2Cc2ccc3c(c2)OCO3)CC1	mIDH1 inhibitor inconclusive | IDH1 autofl inactive | IDH1 WT inactive | IDH1 R132H conf 16µM
CCCCN1C(=O)/C(=C/c2ccc(N3CCCCCC3)cc2)C(=O)NC1=S	none (no result: S-ASM inh, ClpP mod, RGS4 inh, mIDH1 inhibitor, LDHA inh)
CC(C)CN(CC(C)C)c1ccc(C=C2C(=O)NC(=S)NC2=O)cc1[N+](=O)[O-]	RGS4 inh inconclusive, mIDH1 inhibitor inconclusive | IDH1 autofl inactive | IDH1 WT inactive | IDH1 R132H conf 40µM
CCOc1ccc(C2c3c(-c4ccccc4O)n[nH]c3C(=O)N2Cc2ccncc2)cc1 (stereo unspecified)	mIDH1 inhibitor inconclusive (no result: S-ASM inh, Mito fusion act) | IDH1 autofl inactive | IDH1 WT inactive | IDH1 R132H conf 40µM
C=C1C(=O)O[C@@H]2C[C@@H](C)[C@@H]3C=CC(=O)[C@@]3(C)[C@@H](OC(=O)CC(=O)O[C@H]3[C@@H]4C(=C)C(=O)O[C@@H]4C[C@@H](C)[C@@H]4C=CC(=O)[C@]43C)[C@H]12	mIDH1 inhibitor inconclusive | IDH1 autofl inactive | IDH1 WT inactive | IDH1 R132H conf inconclusive
Clc1ccc(C(c2ccc(Cl)cc2)n2cc[n+](CC(OCc3ccc(Cl)cc3Cl)c3ccc(Cl)cc3Cl)c2)cc1 (stereo unspecified)	S-ASM inh inconclusive, RGS4 inh inconclusive, mIDH1 inhibitor 18µM | IDH1 autofl inactive | IDH1 WT inconclusive | IDH1 R132H conf 7.9µM
NCCCc1c[nH]c2ccccc12	none (no result: S-ASM inh, ClpP mod, Mito fusion act, RGS4 inh, mIDH1 inhibitor)
O=c1[nH]c(O)c(/C=C2/C=CC(c3cc(Cl)ccc3Cl)=N2)c(=O)[nH]1	mIDH1 inhibitor 29µM (no result: ClpP mod) | IDH1 autofl inactive | IDH1 WT 45µM | IDH1 R132H conf 11µM
CN1C(=O)/C(=C\c2ccc(N3CCCCCC3)cc2)C(=O)NC1=S	mIDH1 inhibitor 46µM | IDH1 autofl inactive | IDH1 WT inactive | IDH1 R132H conf 22µM
Cn1c(O)c(C2=NNC(c3ccc(Cl)cc3)C2)c(=O)n(C)c1=O (stereo unspecified)	none (no result: ClpP mod)
OC1C2(c3ccccc3)CN3CN(C2)CC1(c1ccccc1)C3 (stereo unspecified)	none (no result: S-ASM inh, ClpP mod, Mito fusion act, RGS4 inh, mIDH1 inhibitor)
